Data on 29 compounds can be found in PubChem BioAssay AID738 (SRMLSC, 2007).

About 4,900 (5%) of roughly 98,000 compounds were called active. Many of the other results were omitted from the sample, so actives are more common in it than they were. Values without a mark were called inactive. No stated cut-off is given here; in the data, active means inhibition above about 30%; inactive means the rest.

The test in a line: yeast control strain growth suppression – counter-screen for post-Golgi transport modulator project, primary screen (AID 738). The following applies: efflux-deficient yeast background strain, growth absorbance A615, 16 h; at 10 µM; active compounds read high.
Consider `CS(=O)(=O)c1sc2nc(-c3ccccc3)cc(-c3ccccc3)c2c1N`, for which the inhibition was 10.9%.
Regarding `CC(c1ccco1)N(C(=O)COc1ccccc1[N+](=O)[O-])c1ccccn1` (centres undefined), the inhibition was 14.2%.
The value for `OC(COc1ccc2c(c1)CCC2)CN1CCN(c2cccc(Cl)c2)CC1` (centres undefined) was 82.4% (active).
The value for `O=C(Nc1nccs1)C1CCN(S(=O)(=O)c2ccc(Cl)c(C(F)(F)F)c2)CC1` was 17.7%; that for `O=C(CSc1nnc(-c2ccccc2)o1)N1CCOCC1` was 7.42%.
Under `Cc1ccccc1CS(=O)(=O)CC1(O)CCN(C(=O)c2cccc(C(F)(F)F)c2)CC1` stands 4.49%; under `CC(C)CC(=O)N1CCC(O)(CS(=O)(=O)Cc2ccccc2)CC1`, 12.7%; under `Cc1cc(C)nc(NC(=O)Nc2ccccc2C(F)(F)F)n1`, 34.3% (active).
As to `O=C(CSCc1ccc(Br)cc1)Nc1ccc(S(=O)(=O)N2CCCCCC2)cc1`, the inhibition is 6.87%.
Under `COc1ccc(C(=O)NC(=S)Nc2ccccc2N2CCN(S(C)(=O)=O)CC2)cc1OC` stands 31.7% (active); under `O=C(O)C1C2C=CC(C2)C1C(=O)N1CCN(CCO)CC1` (centres undefined), 7.62%; under `O=C(O)CSCC(=O)Nc1cccc(C(F)(F)F)c1`, 4.42%.
Under `COc1ccc(-c2c(C(C)=O)c(C)nc3sc4c(=O)n(-c5ccc(C)cc5)nnc4c23)cc1` stands 16.1%; under `Cc1ccc(OCC(O)CN2CCN(CC(O)COc3ccc(C)cc3Cl)CC2)c(Cl)c1` (centres undefined), 94.4% (active); under `CN1C(=O)C(CC(N)=O)N(NC(=O)c2ccc(Cl)cc2)C1=S` (centres undefined), -2.73%.
`CCOC(=O)N1CCN(C(=O)c2ccc3c(c2)N(Cc2ccc(C)cc2)CCS3)CC1`: the inhibition is 34.6% (active).
Under `COC(=O)c1cc(NC(=O)C2C3C=CC(C3)C2C(=O)O)cc(C(=O)OC)c1` (centres undefined) stands 6.4%; under `CCOC(=O)CSc1nnc(-c2cccc(Br)c2)o1`, 31.6% (active); under `CC(=O)N1CCN(c2cccc(C)c2C)CC1`, 3.94%.
With `O=c1oc2c(Cl)cc(Cl)cc2cc1-c1nnc(Nc2ccccc2F)s1`, the inhibition is -3.4%.
The value for `COc1ccc(C(=O)NNC(=O)c2cnccn2)cc1[N+](=O)[O-]` was 7.69%; that for `S=c1nccc(-c2cc(Cl)sc2Cl)[nH]1` was -1.82%; that for `Cc1cc(C)cc(OCC(=O)Nc2nc3ccc([N+](=O)[O-])cc3s2)c1` was 11.7%.
Regarding `COc1ccc(-n2nnnc2SCC(=O)Nc2ccccc2)cc1`, the inhibition was 2.21%.
As to `Cc1cc(C)nc(NC(=O)C(C)N2C(=O)c3ccccc3C2=O)n1` (centres undefined), the inhibition was -0.16%.
For the compound `Cn1c2c(c(=O)n(C)c1=O)[C@@H]1c3c(ccc4ccccc34)OC[C@@H]1CO2`, the inhibition was 3.76%.
The value for `COc1ccc(C(=O)Nc2ncc3c(n2)-c2ccccc2CC3)cc1` was -6.73%; that for `COc1ccc(-c2cc(C(F)(F)F)nc(NCc3cccnc3)n2)cc1` was 26.7%.
As for `Cc1cc(C(=O)OCC(=O)Nc2ccc(F)c(F)c2)c(C)o1`, the inhibition is 8.41%.

What is called inhibition is the change of the read-out against control, counted positive when it falls.
